This is an account of results in PubChem BioAssay (NCATS).

Results filed as inconclusive are left out. Where a call stands in place of a potency, no number is given. Unmarked numbers belong to inactive results. Active and inactive are the calls of the source. Calls come from the whole dose curve; as a rule, active = well fitted inhibition curve with a large enough effect; inconclusive = small, poorly fitted or top-dose-only effect; inactive = flat fitted curve, though single readings scatter.

The subject of the assay is Zika virus NS2B-NS3 protease. The experiment in a line: Primary screen GU AMC qHTS for Zika virus inhibitors (AID 1347154). Note: nearly all actives have a fitted effect of over 70% in size. To be noted: Zika NS2B-NS3 unlinked protease, AMC fluorogenic substrate; series mostly up to 54.1 µM. The gist of the method: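 Unlinked Zika NS2B hydrophilic domain/NS3 protease domain noncovalent complex (25 nM final) in 10 mM Tris-HCl pH 8.0, 0.01% Tween 20, with AMC peptide substrate. Fluorescence (ex 340, em 450 nm) change over 15 min, room temperature; percent inhibition fitted to 4-parameter Hill equation.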
As to `Cc1cc(C)c(NC(=O)CN(CC(=O)O)CC(=O)O)c(C)c1Br`, the Potency entry is “inactive”.
Turning to `Cc1[nH]c(C)c(Cl)c(=O)c1Cl`, the Potency result was “inactive”.
Take `CC(=O)Nc1cccc(O)c1`: the Potency entry was “inactive”.
Take `O=C(O)CNC(=O)c1ccccc1I`: the Potency entry was “inactive”.
For the compound `CC[N+](CC)(CC(=O)Nc1c(C)cccc1C)Cc1ccccc1`, the Potency result was “inactive”.
For `CCCCCCCCCCC(CO)CCCCCCCC` (configuration not stated), the Potency result is “inactive”.
For `Cc1ccc(S(=O)(=O)NC(=O)NC2CCCCC2)cc1`, the Potency entry is “inactive”.
On the same count and under the same terms, under `CC(=O)N1C[C@H](O)C[C@H]1C(=O)O` stands “inactive”; under `CN1CCN(C(=O)C2CCCCC2)CC1`, “inactive”.
As for `Cc1ccc(C(C)C)c(O)c1`, the Potency result is “inactive”.
With `CC[C@H](C)[C@H](N)C(=O)O`, the Potency entry is “inactive”.
For `NC(=O)CC[C@@H](N)C(=O)O`, the Potency result was “inactive”.
In the case of `C/C(=C(\CCO)SS/C(CCO)=C(\C)N(C=O)Cc1cnc(C)nc1N)N(C=O)Cc1cnc(C)nc1N`, the Potency result was “inactive”.
Same read-out and setting: under `CC(C)CCCC(C)CCCC(C)CCCCC(C)CCCC(C)CCCC(C)C` (configuration not stated) stands “inactive”.
Same read-out and setting: under `C[N+](C)(C)CC(O)CC(=O)[O-]` (configuration not stated) stands “inactive”; under `OCCN1C[C@H](O)[C@@H](O)[C@H](O)[C@H]1CO`, “inactive”.
As for `NC(N)=NCCN1CCCCCCC1`, the activity change, negative = inhibition is -2.2% [at 0.59 µM].
As to `CC1CCc2cc(F)cc3c(=O)c(C(=O)O)cn1c23` (configuration not stated), the Potency result is “inactive”.
With `Cc1ncc(CO)c(CN)c1O`, the Potency result was “inactive”.
With `CC(CSC(=O)c1ccccc1)C(=O)N1C[C@@H](Sc2ccccc2)C[C@H]1C(=O)O` (some centres not stated), the Potency entry was “inactive”.
Consider `C=CCOc1ccccc1OCC(O)CNC(C)C` (configuration not stated), for which the Potency result was “inactive”.
On to `CCCOC(=O)c1ccc(N)cc1`, for which the Potency entry was “inactive”.
Same read-out and setting: under `Cn1c([N+](=O)[O-])cnc1COC(N)=O` stands “inactive”; under `CC[C@]12CCCN3CCc4c(n(c5ccccc45)[C@@](O)(C(=O)OC)C1)[C@@H]32`, “inactive”; under `OCC(O)CS` (configuration not stated), “inactive”.
With `CO[C@@]1(NC(=O)C(C(=O)O)c2ccc(O)cc2)C(=O)N2C(C(=O)O)=C(CSc3nnnn3C)CO[C@@H]21` (some centres not stated), the Potency entry is “inactive”.
Turning to `CCCCCCCC(=O)OCC(COC(=O)CCCCCCC)OC(=O)CCCCCCC`, the Potency result was “inactive”.
Regarding `CC(=O)SC[C@@H](Cc1ccccc1)C(=O)NCC(=O)OCc1ccccc1`, the Potency result is “inactive”.
Still for that read-out and setting: under `NS(=O)(=O)c1cc(-c2nn[nH]n2)c(NCc2cccs2)cc1Cl` stands “inactive”; under `CC(C)C[C@@H](N)C(=O)O`, “inactive”.
For `C[n+]1ccccc1/C=N/O`, the Potency result was “inactive”.
Consider `Cc1c(I)c(=O)n(-c2ccccc2)n1C`, for which the Potency result was “inactive”.
Regarding `C=CCSCC1Nc2cc(Cl)c(S(N)(=O)=O)cc2S(=O)(=O)N1` (configuration not stated), the Potency result is “inactive”.
For the compound `CC1CC(OC(=O)c2ccccc2O)CC(C)(C)C1` (configuration not stated), the Potency entry is “inactive”.
Still for that read-out and setting: under `COc1ccc(NS(=O)(=O)c2ccc(N)cc2)nn1` stands “inactive”; under `CCCCC1(COC(=O)CCC(=O)O)C(=O)N(c2ccccc2)N(c2ccccc2)C1=O`, “inactive”.
`CC(C)=CCC[C@@](C)(O)[C@H]1CC=C(C)CC1`: the Potency result is “inactive”.
